# Laboratory results reported in PubChem BioAssay (Tox21).
# Activity calls are given as the source filed them. Calls come from the whole dose curve; as a rule, active = well fitted curve in the direction sought with a large enough effect in the repeat runs; inconclusive = weak or mixed curves; inactive = flat fitted curve, though single readings scatter.
# Experiment: qHTS assay to test for compound auto fluorescence at 535 nm (green) in HepG2 cells (AID 720675)
# Conditions: green autofluorescence 485/535 nm, 1 h; series mostly up to 91.3 µM; fluorescence, % of fluorescein control: at the top concentration
# Source text: National Center for Advancing Translational Sciences [NCATS]
# NIH Chemical Genomics Center [NCGC]
# U.S. Environmental Protection Agency [EPA]
# National Institutes of Environmental Health Sciences [NIEHS]
# National Toxicology Program [NTP]
# U.S. Food and Drug Administration [FDA]
# Compound auto fluorescence often interferes with screening of the compound library against various biological targets and signaling pathways. Some of these compounds may have fluorophoric properties. Such properties may interfere with the assay outputs resulting in false positives and/or negatives. To decrease such complications and ensure the compound activities are relevant in terms of biological response, the Tox21 10K compound library was screened for auto fluorescence.
# From the fluorophores used as reporter signals in our screening assays, the auto fluorescence equivalencies of compounds against three fluorophores have been evaluated: Triamterene, Fluorescein and Rose Bengal sodium for blue, green and red fluorescence, respectively. The fluorescence intensities were measured using Excitation/Emission wavelengths at 405/460nm, 485/535nm and 540/590nm for blue, green and red labels, respectively. This assay includes the green fluorescence data.
# Tox21 Assay Protocol Summary:
# 2,000 HepG2 cells in 5 uL of culture medium (MEM containing 10% FBS) per well were dispensed into black wall/clear bottom 1536-well plates using a Multidrop Combi Dispenser (ThermoFisher Scientific, Waltham, MA). The assay plates were incubated overnight at 37 C to allow cell attachment to the well bottom, followed by the transfer of 23 nL compound or DMSO vehicle by a pintool work station (Kalypsys , San Diego, CA). After the assay plates were incubated for 1 hr at 37 C and 5% CO2, fluorescence intensities in the assay plates were measured by an Envision (PerkinElmer, Shelton, CT) plate reader using three labels for measuring blue, green and red fluorescence at […] 460, 535 and 590 nm respectively.
# % is set by controls: 0 for no effect and ±100 for the full control effect.
row,Compound,"fluorescence, % of fluorescein control"
1,CSc1ccc(C=O)cc1,-0.0072% (inactive)
2,OCC(O)[C@@H](O)[C@H](O)[C@H](O)CO[C@H]1O[C@H](CO)[C@@H](O)[C@H](O)[C@H]1O (stereo not given in full),-0.0793% (inactive)
3,Cc1onc(-c2ccccc2)c1-c1ccc(S(N)(=O)=O)cc1,0.0149% [at 46 µM] (inactive)
4,OCc1ccccn1,0.0724% [at 46 µM] (inactive)
5,CCCCCCCCCCCCCCC,0.0084% (inactive)
6,COc1cccc(OC)c1,-0.0004% (inactive)
7,CCCc1ccccc1O,-0.0323% (inactive)
8,O=C1OC(=O)c2cc([N+](=O)[O-])ccc21,-0.1% (inactive)
9,CCCCN(CCO)CCO,-0.001% (inactive)
10,NC(=O)c1ncn([C@@H]2O[C@H](CO)[C@@H](O)[C@H]2O)c1N,0.0386% [at 46 µM] (inactive)
11,Cc1ccc(N)cc1[N+](=O)[O-],-0.0104% (inactive)
12,COc1cc(O)cc(O)c1,0.173% [at 46 µM] (inactive)
13,Nc1[nH]c(=O)ncc1F,0.005% [at 18.6 µM] (inactive)
14,COCc1ccc(COC)cc1,0.0345% (inactive)
15,C=C[Si](OC)(OC)OC,0.157% (inactive)
16,CC(C)(C)CC(C)(C)N,0.0137% (inactive)
17,O=S(=O)(O)c1ccccc1O,-0.0727% (inactive)
18,CC(C)(C)OC(=O)N1C[C@@H](F)C[C@H]1C(=O)O,-0.0124% [at 95.7 µM] (inactive)
19,Cn1cnc2c(=O)[nH]c(N)nc21,-0.0118% (inactive)
20,OCCCCCCO,0.0042% [at 95.7 µM] (inactive)

row,Compound,"fluorescence, % of fluorescein control"
1,CCC(C)OC(=O)N1CCCCC1CCO (stereo not given),0.0061% (inactive)
2,CC(C)CCCCCCN,0.187% (inactive)
3,COC[C@H](c1ccc(C(F)(F)F)cc1)N1CCN(C2(C)CCN(C(=O)c3c(C)ncnc3C)CC2)C[C@H]1C,0.0175% [at 46 µM] (inactive)
4,Fc1ccccc1-c1ccccc1,0.0083% [at 95.7 µM] (inactive)
5,C=C(C)C(=O)OCCCCCCCCCCCCCCCCCC,-0.0046% [at 18.6 µM] (inactive)
6,COc1ccc(COC=O)cc1,0.0888% (inactive)
7,CCCCCOC(=O)Nc1nc(=O)n([C@@H]2O[C@H](C)[C@@H](O)[C@H]2O)cc1F,-0.0253% [at 46 µM] (inactive)
8,CC(C)(C)N(CCO)CCO,-0.0017% [at 95.7 µM] (inactive)
9,C[N+](C)(C)CC[N+]1(C)Cc2c(Cl)c(Cl)c(Cl)c(Cl)c2C1,-0.0034% [at 46 µM] (inactive)
10,NCCNC(=O)c1ccc(Cl)cn1,-0.0061% [at 46 µM] (inactive)
11,CN1[C@@H]2CC[C@H]1CC(NC(=O)n1c(=O)[nH]c3ccccc31)C2 (stereo not given in full),0.0759% [at 46 µM] (inactive)
12,CN(C)C(=O)C(CCN1CCC(O)(c2ccc(Cl)cc2)CC1)(c1ccccc1)c1ccccc1,0.0516% [at 46 µM] (inactive)
13,CC(C)c1cccc(C(C)C)c1N,-0.0351% (inactive)
14,COc1ccc(NC(C)=O)cc1,-0.0102% [at 95.7 µM] (inactive)
15,CCCC(C)C(=O)O (stereo not given),0.0116% (inactive)
16,CC(=O)O[C@H](CC(=O)[O-])C[N+](C)(C)C,0.161% (inactive)
17,COCCOC(=O)CC#N,-0.0142% (inactive)
18,COc1cccc(Br)c1,0.0428% (inactive)
19,CCO[Si](C)(OCC)OCC,-0.192% (inactive)
20,C=C(C)C(=O)NCCCN(C)C,0.0642% (inactive)
